Data on 17 sequences can be found in the OligoGym collection.
Note: reference of the scale not given here.

The first assay addresses NPSR1. The experiment in a line: pooled miR-30 sensor sort-seq; sequence = guide strand. To be noted: shRNA.
In the case of TTCTTCTTTCTCCTCCATGTGG, the sensor-assay potency score (higher = more potent) was -0.829.

With TAGAGCAGCACAACCTGCAAAT, the sensor-assay potency score (higher = more potent) was -0.941.

For TAGCGCAGCCTCCTGGAGCTGA, the sensor-assay potency score (higher = more potent) is -0.612.

TTGGACAGTGTCCTCTTCCCAA: the sensor-assay potency score (higher = more potent) is -1.13.

In turn, TTTGCCTTTGAGATGAGTCCTC displayed a sensor-assay potency score (higher = more potent) of 0.0754.

A further assay has as its target NR3C1. The description is as above. As to conditions: shRNA.
As for TAGAAAAAACTGTTCGACCAGG, the sensor-assay potency score (higher = more potent) was -0.371.

TAGAATATTGACACACTTGAAT: the sensor-assay potency score (higher = more potent) is -0.527.

TAGGGTTTTATAGAAGTCCATC came in with a sensor-assay potency score (higher = more potent) of -1.08.

Consider TTGAAGAAAACTTTACAGCTTC, for which the sensor-assay potency score (higher = more potent) is 0.56.

Turning to TGACTTATTATTGACAACGAAG, the sensor-assay potency score (higher = more potent) is -1.46.

TTCATCTATCAACAGGTCTGAT had a sensor-assay potency score (higher = more potent) of -0.68.

TTTTCTTCGAATTTTATCGATG returned a sensor-assay potency score (higher = more potent) of -1.06.

Regarding TTGAGCGTAGTCATGATCCTCC, the sensor-assay potency score (higher = more potent) stood at 0.514.

The sequence TTCAGGTTCAATAACCTCCAAC displayed a sensor-assay potency score (higher = more potent) of -0.915.

With TTACATTGGTCGTACATGCAGG, the sensor-assay potency score (higher = more potent) was -0.108.

For the sequence TTCACCTACAGCTACAGTCAGG, the sensor-assay potency score (higher = more potent) was -1.07.

In the case of TTGACAAAACCAGATCTCCATT, the sensor-assay potency score (higher = more potent) is -1.1.
